Laboratory results published in PubChem BioAssay AID1159580 (chemical genetic matrix, 2015).
In all, about 5,500 compounds went through this assay and about 2,000 (36%) were called active. Roughly 18% stayed inconclusive and do not appear here. Cut-off read from the data, not from the text of the source: active = normalized growth mostly below about 0.91 (no sharp cut-off); inconclusive = no clear call, values can overlap the other calls; inactive = mostly above about 0.92. The list shows a part of the results.

Assay: chemical genetic growth profiling, strain panel (AID 1159580);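 note: tested at 20 µM; growth read once vehicle control cultures reached saturation at 30 °C; 1 = growth at the plate median or of vehicle wells; lower values mean less growth of the strain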
Conditions: S. cerevisiae deletion strains, growth OD

Measured: normalized growth

COc1ccc2c(c1)c(CC(=O)O)c(C)n2C(=O)c1ccccc1
inactive: locus YAL040C, strain CLN3, active compounds read low 1.03 | locus YDR150W, strain NUM1, active compounds read low 0.99 | locus YDR363W, strain ESC2, active compounds read low 1.04 | locus YER002W, strain NOP16, active compounds read low 1 | locus YGR078C, strain PAC10, active compounds read low 1.03 | locus YGR229C, strain SMI1, active compounds read low 1.02 | locus YNL153C, strain GIM3, active compounds read low 0.986 | locus YNL175C, strain NOP13, active compounds read low 1.02 | locus YNL197C, strain WHI3, active compounds read low 1.01 | locus YNL224C, strain SQS1, active compounds read low 1.02 | locus YOR083W, strain WHI5 (second series), active compounds read low 1.03 | locus YPL055C, strain LGE1, active compounds read low 1 | locus YPL241C, strain CIN2, active compounds read low 0.998
